In PubChem BioAssay AID1626 (SRMLSC, 2009):
The whole screen tested about 220,000 compounds, of which about 2,000 (0.91%) were called active. Not shown: some 2% with an inconclusive outcome. Cut-off read from the data, not from the text of the source: inconclusive = inhibition above about 80% without an active follow-up result; inactive = below that; test concentration not stated here. Only a sample is shown. Measured potencies and affinities stand elsewhere.

experiment: M. tuberculosis H37Rv growth inhibitors, H37Rv strain (AID 1626); conditions: active compounds read high, concentration not given here;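 note: bacteria incubated seven days before Alamar blue readout; 0% = bacteria only wells and 100% = bacteria with antibiotic wells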

Row | Compound | inhibition
1 | CCN(CC)S(=O)(=O)c1cccc(C(=O)N/N=C2\CCCC(=O)C2)c1 | -9.95% (inactive)
2 | CCNc1nc(SCCOc2ccc(Br)cc2)nc(N(C)C)n1 | -0.8% (inactive)
3 | Cc1nn(C)c(C)c1S(=O)(=O)N1CCC(C(=O)NCCC2=CCCCC2)CC1 | -9.44% (inactive)
4 | Cc1ccc(C)c(-c2cc(C(=O)Nc3cccc(C(=O)O)c3)c3ccccc3n2)c1 | 2.58% (inactive)
5 | COc1ccc(/C=C/C2=NN(Cc3ccccc3)C(=O)CC2)cc1 | -0.13% (inactive)
6 | Cc1cc(N2CCN(C)CC2)nc(-c2ccccc2O)n1 | -1.49% (inactive)
7 | Cc1cccc(OCC(=O)Nc2cccc(-c3nnc(-c4ccccc4)o3)c2)c1C | 3.74% (inactive)
8 | O=C(COc1ccccc1)Nc1cccc(-c2nnc(-c3ccccc3)o2)c1 | 14.9% (inactive)
9 | O=C(Nc1ccc2nc(-c3ccccc3)oc2c1)c1ccco1 | -2.22% (inactive)
10 | COc1ccc(-c2nc3ccccc3c(=O)o2)cc1OC | 12.4% (inactive)
11 | CCC(=O)Nc1ccc(-c2nnc(-c3ccccc3)o2)cc1 | 5.07% (inactive)
12 | CC(C)C(=O)Nc1cccc(-c2nc3ccccc3c(=O)o2)c1 | 0.23% (inactive)
13 | O=C(Nc1ccc(-c2nc3cc(Cl)ccc3c(=O)o2)cc1)c1ccco1 | 9.67% (inactive)
14 | CCOc1ccc(-c2nc3ccccc3c(=O)o2)cc1 | 3.93% (inactive)
15 | O=C1CC(c2ccc(Br)cc2)NC(c2ccc(Br)cc2)C1c1ccccc1 (stereo not given) | 15.2% (inactive)
16 | Nc1cc(-c2ccccc2)nn1S(=O)(=O)c1ccc(Br)cc1 | 12.3% (inactive)
17 | COc1cc(SC)ccc1C(=O)Nc1ccc(C)cc1C | 2.28% (inactive)
18 | Cc1onc(-c2ccccc2)c1C(=O)N1CCN(C)CC1 | -7.83% (inactive)
19 | Cc1cc(C(=O)N/N=C2\CC(=O)c3ccccc32)c(C)n1-c1ccccc1 | -0.53% (inactive)
20 | COc1ccc(/C=N/NC(=O)CC2N=C(Cc3ccccc3)NNC2=O)cc1OC (stereo not given) | -1.24% (inactive)
21 | O=C(Oc1c(Cl)cc(Cl)c2ccccc12)N1CCCCC1 | 11.7% (inactive)
22 | NC(=O)CCC(NC(=O)c1ccc(Cl)cc1)C(=O)O (stereo not given) | 2.33% (inactive)

Row | Compound | inhibition
23 | COc1ccc(NC(=O)CCN2C(=O)[C@@H]3[C@H](C2=O)[C@H]2C=C[C@@H]3C2)cc1 | -1.56% (inactive)
24 | CC(C)(C)C(=O)Nc1cccc(-c2nc3ccccc3c(=O)o2)c1 | 70.7% (inactive)
25 | COc1ccc(-c2nc3ccccc3c(=O)o2)cc1 | 11.6% (inactive)
26 | O=C1C2C3C=CC(C3)C2C(=O)N1c1ccc(-c2nc3ccccc3o2)cc1 (stereo not given) | 0.58% (inactive)
27 | O=C(Nc1ccc(-c2nc3ccccc3o2)cc1)c1ccc(N2C(=O)C3C4C=CC(C4)C3C2=O)cc1 (stereo not given) | 3.15% (inactive)
28 | CC(=O)Nc1cccc(-c2nc3ccccc3c(=O)o2)c1 | 9.37% (inactive)
29 | CCCC(=O)Nc1cccc(-c2nc3ccccc3o2)c1 | 5.23% (inactive)
30 | COc1ccc(C2C(Oc3ccccc3)C(=O)N2c2ccc(C)c(C)c2)cc1OC (stereo not given) | 4.9% (inactive)
31 | Fc1ccc(CNC(=S)NC2CCCC2)cc1 | 2.21% (inactive)
32 | CCc1cc(C(=O)OC)c(NC(=O)CC2SC(N)=NC2=O)s1 (stereo not given) | 3.51% (inactive)
33 | CC(=O)N1CCN(c2ccc(N=Cc3c(O)n(-c4ccc(Cl)cc4)c(=O)[nH]c3=O)cc2)CC1 | -7.57% (inactive)
34 | COc1ccccc1CCc1nnc(CCC(=O)NC(C)Cc2cccc(C)n2)o1 (stereo not given) | -7.73% (inactive)
35 | CCOc1cc(/C=C2\SC(=N)N(c3nonc3N)C2=O)ccc1OCCN1CCOCC1 | 4.53% (inactive)
36 | CCOc1cc(/C=C2\SC(=N)N(c3nonc3N)C2=O)ccc1OCC(N)=O | 4% (inactive)
37 | COc1cc(/C=C2\SC(=N)N(c3ccc(F)cc3)C2=O)ccc1O | 7.97% (inactive)
38 | COc1ccc(/C=C2\SC(=N)N(c3ccc(F)cc3)C2=O)cc1OC | -3.05% (inactive)
39 | CCN1C(c2ccccc2)=C(c2ccccc2)S/C1=C\C=C1/SC(=S)N(C)C1=O | 3.07% (inactive)
40 | Cc1cccnc1-n1c(CN2C(=O)c3ccccc3C2=O)nc2ccccc2c1=O | -3.32% (inactive)
41 | CCOC(=O)c1c(CSC(=N)N)n(-c2ccccc2)c2cc(Br)c(OC(C)=O)cc12 | -0.53% (inactive)
42 | CCOC(=O)c1c(CSC(=N)N)n(C)c2cc(Br)c(OC(C)=O)cc12 | 1.34% (inactive)
43 | O=C(CN=C1NS(=O)(=O)c2ccccc21)OCC(=O)c1cc(F)ccc1F | -7.99% (inactive)
44 | c1ccc(OCc2nn3c(-c4ccccn4)nnc3s2)cc1 | -10.6% (inactive)

Row | Compound | inhibition
45 | c1coc(-c2nnc3sc(Cc4cccs4)nn23)c1 | -0.74% (inactive)
46 | C1CCC(c2nn3c(-c4n[nH]c5c4CCC5)nnc3s2)CC1 | 9.35% (inactive)
47 | c1ccc(OCc2nn3c(-c4ccncc4)nnc3s2)cc1 | -8.19% (inactive)
48 | c1ccc(CCc2nn3c(-c4ccncc4)nnc3s2)cc1 | -0.85% (inactive)
49 | Clc1ccccc1-c1nnc2sc(CCc3ccccc3)nn12 | 5.64% (inactive)
50 | c1ccc(-c2nnc3sc(Cc4cccs4)nn23)cc1 | 15.9% (inactive)
51 | c1csc(Cc2nn3c(-c4ccncc4)nnc3s2)c1 | -11.8% (inactive)
52 | O=C(OCc1nc2ccccc2s1)c1cnccn1 | -4.85% (inactive)
53 | O=C(c1ccc(=O)[nH]n1)N1CCc2ccccc2C1 | 5.26% (inactive)
54 | COC(=O)CCSCC(=O)Nc1nnc(C)s1 | -2.82% (inactive)
55 | CCN(CC)C(=O)CSc1nnc(-c2ccc(F)cc2)n1N | 3.27% (inactive)
56 | CC(=O)Oc1ccc(C(=O)Nc2cccc(C(=O)c3cccc(NC(=O)c4ccc(OC(C)=O)cc4)c3)c2)cc1 | 74.4% (inactive)
57 | COC1=CC(=O)CC(C)C12Oc1cc(OC)cc(OC)c1C2=O (stereo not given) | -7.12% (inactive)
58 | COCCNC(=O)/C(C#N)=C\c1ccc(CNS(=O)(=O)c2ccccc2)o1 | -0.59% (inactive)
59 | O=C1c2ccccc2C(O)(c2ncc[nH]2)N1CCc1ccccc1 (stereo not given) | -2.48% (inactive)
60 | OCCN1CCN(c2nc(NCc3ccco3)c3ccccc3n2)CC1 | -2.39% (inactive)
61 | Clc1nc(NCc2ccco2)nc(N2CCCCC2)n1 | 5.51% (inactive)
62 | c1ccc(CNc2nc(NCc3ccco3)nc(N3CCOCC3)n2)cc1 | 10.6% (inactive)
63 | OCCNc1nc(N2CCN(Cc3ccccc3)CC2)nc2ccccc12 | -8.82% (inactive)
64 | COc1ccccc1Nc1nc(NCc2ccco2)c2ccccc2n1 | 83.7% (inactive)
65 | c1ccc2c(NCC3CCCO3)nc(N3CCCCC3)nc2c1 (stereo not given) | 1.41% (inactive)
